From PubChem BioAssay (Tox21) come the findings set out here.

Experiment [1] in a line: Nuclear factor erythroid 2-related factor 2/antioxidant responsive element (Nrf2/ARE) small molecule agonists: qHTS cell viability counter screen in human keratinocytes (AID 1919968; active = well fitted curve in the direction sought with a large enough effect in the repeat runs; an effect the other way counts as inactive or inconclusive; also: nearly all actives have a fitted effect of over 55% in size; also: potency is read from the fitted curve at half-maximal effect). The essentials: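 Stably transfected HaCaT (KeratinoSens), 1,500/well. Test agents in DMSO were applied for 23 h, 37 C/5% CO2. CellTiter-Fluor was incubated 1 h before the fluorescence read.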
(In qHTS, concentration-response curves come from the screen itself.)

Experiment [2] deals with Gonadotropin-releasing hormone receptor (Homo sapiens) (UniProt P30968). Nature of the experiment: Human gonadotropin-releasing hormone receptor (GnRHR) small molecule agonists, calcium flux assay in GnRHR-HEK293 cells (AID 1920063). Also: nearly all actives have a fitted effect of over 35% in size. The method in brief:
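Stable human GnRHR HEK293 line. 18 h plating, then calcium dye for 1 h at 37 C. Agonist-mode compound addition from DMSO stocks; fluorescence monitored 3 min.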
(Calcium flux is commonly read through the fluorescence of an indicator in the cells.)

For experiment [3], the target named is KiSS-1 receptor (Homo sapiens) (UniProt Q969F8). Nature of the experiment: Human kisspeptin (KISS1R) small molecule agonists, calcium flux assay in KISS1R-HEK293 cells (AID 1920064; active = well fitted curve in the direction sought with a large enough effect in the repeat runs; an effect the other way counts as inactive or inconclusive). The method in brief:
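After overnight (18 h) culture at 37 C/5% CO2, human KISS1R-HEK293 cells received calcium dye for 1 h, then test compound; emission at 540 nm (excitation 480 nm) was tracked for 3 min.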

Experiment [4] can be described thus: G protein-coupled receptor (GPCR) small molecule agonists, calcium flux assay: HEK293 wild type cell line counter screen (AID 1920065). The method in brief:
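Following 18 h incubation at 37 C/5% CO2, plates got calcium dye for 1 h; compounds, ATP or DMSO were then pinned in and fluorescence followed kinetically (480/540 nm).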

The nature of experiment [5]: p53 small molecule agonists, cell-based qHTS assay with human liver microsomes (AID 1963577). The essentials:
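p53RE-bla reporter cells were pre-incubated 5 h at 37 C, then treated with compounds plus human liver microsomes (0.5 mg/mL final) and NADPH (0.5 mg/mL final) for 16 h at 37 C. Beta-lactamase activity was read by LiveBLAzer fluorescence after 2 h at room temperature.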

Experiment [6] can be described thus: p53 small molecule agonists, cell-based qHTS assay with rat liver microsomes (AID 1963578). The method in brief:
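p53RE-bla cells were exposed to compounds together with rat liver microsomes (0.5 mg/mL final) and NADPH (0.5 mg/mL final) for 16 h at 37 C, then read by LiveBLAzer beta-lactamase fluorescence after 2 h at room temperature.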

The nature of experiment [7]: p53 small molecule agonists, cell-based qHTS assay with human liver microsomes: qHTS cell viability counter screen (AID 1963579). Also: nearly all actives have a fitted effect of over 45% in size. The essentials:
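p53RE-bla cells (4,000/well) were pre-incubated 5 h at 37 C, then given compounds in DMSO plus human liver microsomes (0.5 mg/mL final) and NADPH (0.5 mg/mL final) for 16 h at 37 C. Viability was read by CellTiter-Glo luminescence.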

A short description of experiment [8]: p53 small molecule agonists, cell-based qHTS assay with rat liver microsomes: qHTS cell viability counter screen (AID 1963580). Also: nearly all actives have a fitted effect of over 45% in size. The method in brief: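 After the beta-lactamase ratio was read, CellTiter-Glo was added to the same wells and luminescence measured at 30 min; cells had been treated 16 h at 37 C with compounds, rat liver microsomes and NADPH (0.5 mg/mL final each).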

Experiment [9] is described as follows: p53 small molecule agonists, cell-based qHTS assay: qHTS cell viability counter screen (AID 1963581). Also: nearly all actives have a fitted effect of over 45% in size. The method in brief:
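qHTS counter screen: 16 h compound exposure at 37 C of p53RE-bla HCT-116 cells (4,000 per well, seeded 5 h prior), cell viability by ATP luminescence.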

For experiment [10], the target named is 5-hydroxytryptamine receptor 2A (Homo sapiens) (UniProt P28223). The experiment in a line: 5-hydroxytryptamine receptor 2A (HTR2A) small molecule antagonists, cell-based qHTS assay (AID 1963586). Also: nearly all actives have a fitted effect of over 45% in size. The method in brief: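 CHO cells stably expressing human HTR2A were plated for 18 h at 37 C, then loaded with calcium dye for 1 h. Compounds were preincubated 5 min at room temperature before DOI (4 nM solution) was added. Kinetic fluorescence was read for 3 min.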

Experiment [11] has the same target. Nature of the experiment: 5-hydroxytryptamine receptor 2A (HTR2A) small molecule agonists, cell-based qHTS assay (AID 1963587). Also: nearly all actives have a fitted effect of over 30% in size. The method in brief:
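CHO cells stably expressing human HTR2A, plated 18 h, loaded with calcium dye 1 h at 37 C. Agonist mode: compounds added and intracellular calcium fluorescence recorded kinetically for 2 min at 1 sec intervals.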

For experiment [12], the target named is Muscarinic acetylcholine receptor M1 (Homo sapiens) (UniProt P11229). Nature of the experiment: Cholinergic receptor muscarinic 1 (CHRM1) small molecule antagonists, cell-based qHTS assay (AID 1963588). Also: nearly all actives have a fitted effect of over 40% in size. Also: potency is read from the fitted curve at half-maximal effect. The essentials:
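Compounds were tested at 15 concentrations in three independent runs. Dye-loaded CHRM1-CHO cells were exposed 5 min at room temperature before stimulation by acetylcholine added at 50nM. Intracellular calcium was read kinetically on FDSS for 3 min.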

Experiment [13] shares this target. Nature of the experiment: Cholinergic receptor muscarinic 1 (CHRM1) small molecule agonists, cell-based qHTS assay (AID 1963589). Also: nearly all actives have a fitted effect of over 35% in size. The essentials: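 Kinetic fluorescence (1 s intervals) of calcium-sensitive dye in human M1 CHO cells after compound addition; cells pre-incubated 18 h at 37 C/5% CO2 and dye-loaded 1 h.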
In experiment [14] the target is Beta-2 adrenergic receptor (Homo sapiens) (UniProt P07550). The experiment in a line: Adrenergic beta2 receptor (ADRB2) small molecule antagonists, cell-based qHTS assay (AID 1963592). Also: series mostly up to about 92 µM; nearly all actives have a fitted effect of over 50% in size. The essentials:
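Assay format: CHO-ADRB2 cells, 18-20hr seeding at 37C/5% CO2, then compound plus 1nM isoproterenol agonist mix for 0.5hr RT. Homogeneous time-resolved fluorescence cAMP detection after 1hr, expressed as 665/615 nm ratio.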

Experiment [15] addresses D(2) dopamine receptor (Homo sapiens) (UniProt P14416). Nature of the experiment: Dopamine D2 receptor (DRD2) small molecule agonists, cell-based qHTS assay (AID 1963594). Also: nearly all actives have a fitted effect of over 35% in size. The method in brief: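 HEK293 cells stably expressing human DRD2, pre-treated with PDE inhibitor Ro20-1724 (0.1 mM final) and compound 10 min at room temperature, then stimulated with NKH477 (200nM […]) for 30 min. cAMP read by HTRF (665/620 nm).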

Experiment [16] shares this target. Nature of the experiment: Dopamine D2 receptor (DRD2) small molecule antagonists, cell-based qHTS assay (AID 1963595; active = well fitted inhibition curve with a large enough effect in the signal ratio in the repeat runs, with a control signal flat; the % refers to the signal ratio). The method in brief: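 Readout: HTRF cAMP, cAMP-d2 competing with cellular cAMP for anti-cAMP cryptate, read after 1 h. Cells: DRD2-HEK293. Conditions: 0.1 mM Ro20-1724, 12 nM quinpirole, 200 nM NKH477, 30 min RT.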
A short description of experiment [17]: p53 small molecule agonists, cell-based qHTS assay (AID 1963582; active = well fitted activation curve with a large enough effect in the signal ratio in the repeat runs, not every such curve was filed as active; the % refers to the signal ratio). The essentials:
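Measured: fluorescence from cleaved LiveBLAzer substrate. System: p53RE-bla cells, 16 h compound treatment at 37 C, 2 h substrate step at room temperature.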

Experiment [18] in a line: cAMP Responsive Elements (CRE) small molecule antagonists, cell-based qHTS assay (AID 1963591; active = well fitted inhibition curve with a large enough effect in the signal ratio in the repeat runs, not every such curve was filed as active; the % refers to the signal ratio). The essentials: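 Reporter line CRE-bla HEK 293T in dialyzed-FBS DMEM; cells preincubated 18 h, treated 3 h with compound plus NKH477 (0.25 uM final); LiveBLAzer FRET, 2 h RT.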
A short description of experiment [19]: cAMP Responsive Elements (CRE) small molecule agonists, cell-based qHTS assay (AID 1963590). The essentials: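 Test agents in DMSO were incubated 3 h at 37 C/5% CO2 with CRE-bla HEK 293T cells seeded 18 h earlier; LiveBLAzer B/G FRET substrate was added and read after 2 h at room temperature.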
The target in experiment [20] is Beta-2 adrenergic receptor (Homo sapiens) (UniProt P07550). The experiment in a line: Adrenergic beta2 receptor (ADRB2) small molecule agonists, cell-based qHTS assay (AID 1963593).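 Also: CHO cells stably overexpressing human ADRB2.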 The method in brief:
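CHO cells stably over-expressing ADRB2 were plated overnight at 37C, then dosed with compounds plus a stimulation mix containing 100uM IBMX and 25uM Ro-20-1724 for 0.5hr at room temperature. cAMP was measured by HTRF competition, 1hr.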

Values without a mark were called inactive. Results filed as inconclusive are left out. The source made the active and inactive calls. Unless noted, calls follow the shape of the full dose curve.

5-hydroxytryptamine receptor 2A (Homo sapiens), sequence (P28223 whole entry, looked up): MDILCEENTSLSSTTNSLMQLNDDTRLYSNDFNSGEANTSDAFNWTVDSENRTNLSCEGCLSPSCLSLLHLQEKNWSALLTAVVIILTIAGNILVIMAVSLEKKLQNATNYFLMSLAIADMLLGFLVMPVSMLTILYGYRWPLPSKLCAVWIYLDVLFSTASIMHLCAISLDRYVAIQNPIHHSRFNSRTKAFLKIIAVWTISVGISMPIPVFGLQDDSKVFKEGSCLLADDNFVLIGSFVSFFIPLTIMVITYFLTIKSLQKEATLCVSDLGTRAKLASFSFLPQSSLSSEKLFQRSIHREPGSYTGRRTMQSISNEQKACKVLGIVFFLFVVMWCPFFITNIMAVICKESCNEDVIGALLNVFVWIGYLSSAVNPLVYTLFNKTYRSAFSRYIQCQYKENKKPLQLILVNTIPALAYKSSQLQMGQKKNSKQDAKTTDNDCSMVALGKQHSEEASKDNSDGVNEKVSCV
Beta-2 adrenergic receptor (Homo sapiens), sequence (P07550 whole entry, looked up): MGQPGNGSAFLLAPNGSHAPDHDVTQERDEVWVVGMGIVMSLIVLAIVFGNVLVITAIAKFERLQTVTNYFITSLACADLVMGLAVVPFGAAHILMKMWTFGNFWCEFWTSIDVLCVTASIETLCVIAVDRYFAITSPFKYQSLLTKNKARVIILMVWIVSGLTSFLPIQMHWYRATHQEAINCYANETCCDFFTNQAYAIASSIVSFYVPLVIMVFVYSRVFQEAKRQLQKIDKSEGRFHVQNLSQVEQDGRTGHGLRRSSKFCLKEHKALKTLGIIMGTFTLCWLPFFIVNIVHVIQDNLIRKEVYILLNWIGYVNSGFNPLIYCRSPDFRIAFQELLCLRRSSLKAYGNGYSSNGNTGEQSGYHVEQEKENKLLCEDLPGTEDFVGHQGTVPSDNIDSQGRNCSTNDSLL
Muscarinic acetylcholine receptor M1 (Homo sapiens), sequence (P11229 whole entry, looked up): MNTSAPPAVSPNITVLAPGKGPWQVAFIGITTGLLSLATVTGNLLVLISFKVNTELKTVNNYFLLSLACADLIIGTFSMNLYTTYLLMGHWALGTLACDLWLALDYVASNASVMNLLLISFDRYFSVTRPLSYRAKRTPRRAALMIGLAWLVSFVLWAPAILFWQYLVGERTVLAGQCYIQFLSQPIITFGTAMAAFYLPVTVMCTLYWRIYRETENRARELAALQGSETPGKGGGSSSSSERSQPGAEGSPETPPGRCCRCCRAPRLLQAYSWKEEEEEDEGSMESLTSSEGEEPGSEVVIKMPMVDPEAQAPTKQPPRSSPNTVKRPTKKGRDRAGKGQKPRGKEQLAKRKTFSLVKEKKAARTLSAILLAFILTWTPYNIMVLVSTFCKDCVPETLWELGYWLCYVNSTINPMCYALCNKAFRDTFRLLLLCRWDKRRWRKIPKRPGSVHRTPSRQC
KiSS-1 receptor (Homo sapiens), sequence (Q969F8 whole entry, looked up): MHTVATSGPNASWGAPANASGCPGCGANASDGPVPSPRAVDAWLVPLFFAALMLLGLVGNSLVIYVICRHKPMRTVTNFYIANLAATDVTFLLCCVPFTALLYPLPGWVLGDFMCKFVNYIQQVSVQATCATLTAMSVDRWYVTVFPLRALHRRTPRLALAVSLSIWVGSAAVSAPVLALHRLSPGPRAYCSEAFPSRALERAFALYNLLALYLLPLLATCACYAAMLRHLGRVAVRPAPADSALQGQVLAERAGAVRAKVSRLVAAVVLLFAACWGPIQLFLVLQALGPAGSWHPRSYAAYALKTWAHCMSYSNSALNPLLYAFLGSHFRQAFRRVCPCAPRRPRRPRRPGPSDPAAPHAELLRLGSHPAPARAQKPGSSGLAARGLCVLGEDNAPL
Gonadotropin-releasing hormone receptor (Homo sapiens), sequence (P30968 whole entry, looked up): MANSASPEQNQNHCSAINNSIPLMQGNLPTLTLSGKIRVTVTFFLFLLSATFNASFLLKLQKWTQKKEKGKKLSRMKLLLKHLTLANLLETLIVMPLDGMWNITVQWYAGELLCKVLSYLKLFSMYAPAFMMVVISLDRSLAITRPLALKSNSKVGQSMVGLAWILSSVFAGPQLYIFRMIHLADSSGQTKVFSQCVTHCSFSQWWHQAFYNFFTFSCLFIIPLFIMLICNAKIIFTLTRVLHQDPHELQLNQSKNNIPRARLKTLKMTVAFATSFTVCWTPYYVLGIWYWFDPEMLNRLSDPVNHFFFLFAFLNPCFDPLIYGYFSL
D(2) dopamine receptor (Homo sapiens), sequence (P14416 whole entry, looked up): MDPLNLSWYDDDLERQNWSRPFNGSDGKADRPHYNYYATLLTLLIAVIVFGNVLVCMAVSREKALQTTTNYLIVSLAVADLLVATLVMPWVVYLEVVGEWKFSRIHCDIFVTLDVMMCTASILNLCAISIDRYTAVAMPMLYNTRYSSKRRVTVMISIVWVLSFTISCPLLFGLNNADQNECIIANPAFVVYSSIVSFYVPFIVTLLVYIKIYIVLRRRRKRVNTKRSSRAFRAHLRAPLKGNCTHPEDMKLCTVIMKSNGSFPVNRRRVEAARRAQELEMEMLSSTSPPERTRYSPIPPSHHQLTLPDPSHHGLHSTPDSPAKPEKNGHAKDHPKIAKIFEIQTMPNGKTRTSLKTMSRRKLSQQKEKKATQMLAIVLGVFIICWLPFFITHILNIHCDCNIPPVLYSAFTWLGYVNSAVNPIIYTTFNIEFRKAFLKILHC

Turning to `O=C(O)CCCCCCCCCCCBr`, the Potency entry in [1], in [2], in [3], in experiment [4], in experiment [5] and in [6] was “inactive” in each case. In addition, the Potency result in experiment [7], in experiment [8], in experiment [9], in [10], in experiment [11] and in experiment [12] was “inactive” each time. Besides, the Potency result in experiment [13], in experiment [14], in [15] and in experiment [16] was “inactive” throughout.

Take `COc1cc(/C=C/c2ccccc2)oc(=O)c1`: the Potency result in experiment [1], in experiment [2], in experiment [3], in [4], in [5] and in [6] was “inactive” in each case. Further, the Potency result in [7], in experiment [8], in [9], in experiment [10], in experiment [11] and in experiment [12] was “inactive” in each case. Also, the Potency entry in experiment [13], in experiment [15] and in [16] was “inactive” each time.

For `Clc1ccc(C(Cn2ccnc2)OCc2ccc(Sc3ccccc3)cc2)c(Cl)c1` (stereo unspecified), the Potency entry in experiment [1], in experiment [2], in experiment [3], in [4], in experiment [5] and in experiment [6] was “inactive” in each case. For the same molecule, the Potency entry in experiment [7], in experiment [8], in [9], in experiment [17], in experiment [12] and in experiment [13] was “inactive” each time. The Potency result in [18], in experiment [14], in experiment [15] and in experiment [16] was “inactive” each time.

Consider `CN(C)CC/C=C1\c2ccccc2COc2ccccc21`, for which the Potency entry in [1], in experiment [2], in experiment [3], in experiment [4], in experiment [5] and in experiment [6] was “inactive” each time. The Potency entry in experiment [7], in experiment [8], in experiment [9], in experiment [17], in [19] and in experiment [18] was “inactive” in each case. In addition, the Potency result in experiment [15] and in experiment [16] was “inactive” in each case.

Regarding `C1CCC2=NCCCN2CC1`, the Potency entry in experiment [1], in experiment [2], in [3], in experiment [4], in experiment [5] and in experiment [6] was “inactive” throughout. Further, the Potency entry in [7], in experiment [8], in experiment [9], in experiment [10], in experiment [11] and in [13] was “inactive” throughout. The Potency entry in experiment [19], in [18], in experiment [14], in experiment [15] and in [16] was “inactive” each time.

For `Cc1ccccn1`, the Potency result in experiment [1], in experiment [2], in [3], in experiment [4], in experiment [5] and in experiment [6] was “inactive” in each case. The Potency entry in experiment [7], in [8], in [17], in experiment [10], in [11] and in [12] was “inactive” each time. Also, the Potency result in experiment [13], in experiment [19], in experiment [14], in experiment [20], in experiment [15] and in experiment [16] was “inactive” in each case.

For `NC1(c2ccc(-c3nc4ccn5c(=O)[nH]nc5c4cc3-c3ccccc3)cc2)CCC1`, the values for the Potency in [1] and in experiment [12] were 29.8 µM (active) and 2.9 µM (active), respectively. Also, the Potency entry in [2], in [3], in [4], in experiment [5], in experiment [6] and in experiment [7] was “inactive” in each case. Further, the Potency entry in experiment [8], in [9], in experiment [10], in experiment [13], in experiment [14] and in experiment [15] was “inactive” throughout. In addition, the Potency entry in experiment [16] is “inactive”.
